cardiac RTF act = cardiac RTF calcium sensitization. 340,000 compounds, 0.24% hits. activation, % at 7.2 µM. IANBD-labeled TnC RTF fluorescence at EC20 calcium; 0% EC20 calcium, 100% full calcium;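 active = activation above the mean over all tested compounds plus 3 SD, cut at about 30% in these data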;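 also: rise in fluorescence read as greater calcium sensitivity of cardiac thin filaments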
RTF Ca sens inh = cardiac RTF calcium desensitization; P19429+P45379; IANBD-labeled cardiac RTF, Ca2+ fluorescence; inhibition, % at 7.15 µM; 340,000 compounds, 0.12% hits; AID 493244;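 active = inhibition above the mean inhibition of all tested compounds plus 3 SD, cut at about 17% in these data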;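 also: assay run at fixed EC70 calcium of 1.6 mM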
CRFBP-R2 block = blocks CRF-induced signaling of the CRF-BP/CRF-R2 complex. 350,000 compounds, 0.59% hits. inhibition, % at 11.8 µM. HEK293 CRF-R2/CRF-BP, CRF-induced calcium fluorescence. AID 588475;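 active = inhibition of the ligand-induced calcium signal above about 50% at the single tested concentration, limit read from the data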
CRFBP-R2 agonist = agonists of human CRF-binding protein/CRF-R2 receptor complex; activation, % at 13.2 µM; 350,000 compounds, 0.46% hits; HEK293 CRF-R2/CRF-BP, calcium dye fluorescence (FLIPR); percent of saturating CRF peptide response;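 active = activation of at least 50%, plus an integration ratio under a set limit after plate pattern correction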
Myeloid diff 2 = promotes myeloid progenitor differentiation; calls only at 10 µM; 360,000 compounds, 1% hits; AID 624256; ER-HoxA9 myeloid progenitors, lysozyme-GFP differentiation, flow cytometry;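 active = normalized GFP-positive differentiation at or above the plate's own cutoff, the solvent-only control mean plus 3 SD; inconclusive = no clear call, values can overlap the other calls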;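 also: cells exposed to compound for four days before flow analysis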
A number is an active result; 0 = inactive; ? = inconclusive; - = not tested or not shown; + = active, no number. Only some compounds are listed: those with a hit (about 2.2% of all), similar ones and a draw of the others.

SMILES	cardiac RTF act	RTF Ca sens inh	CRFBP-R2 block	CRFBP-R2 agonist	Myeloid diff 2
CSC1=NCCN1C(=O)Cc1ccc(Cl)cc1	0	0	50	0	0
CCOc1ccccc1-c1c2cc(O)c(=O)cc-2oc2cc(O)c(O)cc12	+	0	0	260.1	0
CSc1cccc(NC(=O)CN(C)S(=O)(=O)c2cnc[nH]2)c1	0	0	0	0	?
COc1cc(NC(=O)CSc2cc(C)c3cc(C)cc(C)c3n2)c(C(=O)O)cc1OC	0	0	64.9	0	0
CC(=O)Nc1ccc(-c2ccnc3c2CC(C)(C(=O)NCc2ccc(N4CCN(C)CC4)cc2)O3)cc1 (stereo not drawn)	-	-	-	-	0
C=CCNC(=O)CN1CCC(n2nnc3cc(C(F)(F)F)ccc32)CC1	0	0	0	0	0
CC/C(O)=C1\C(=O)CC(c2ccccc2)CC1=NCCc1c(C)[nH]c2ccc(C)cc12 (stereo not drawn)	0	0	0	0	+
COc1ccc(S(=O)(=O)N2CCCCCC2)cc1C(=O)NCCc1ccccc1	0	0	112.1	0	0
CCc1ccc(OCc2cccc(C(=O)N/N=C\c3cnn(C)c3C)c2)cc1	0	0	0	0	+
Cc1ccc(NC(=O)CCc2nc3ccccc3c(=O)[nH]2)cc1S(=O)(=O)N1CCOCC1	0	0	0	0	0
Cc1ccc(/C=N/NC(=O)Cn2nnc(N)n2)cc1	0	0	0	0	0
Cc1ccc(NC(=O)COc2ccccc2[N+](=O)[O-])nc1	0	0	0	0	0
CC(C)N1C(=O)S/C(=C/c2ccccc2OCc2ccc(C(=O)O)cc2)C1=O	0	0	69	0	0
CCOC(=O)C1=C(C)N=c2s/c(=C\c3ccc(OC(C)=O)cc3)c(=O)n2C1/C=C/c1ccccc1 (stereo not drawn)	0	0	0	0	+
COC(=O)c1ccc2nc(-c3ccco3)c(Cc3ccc(OC)cc3C)n2c1	-	-	-	-	0
CC(=O)Nc1ccc(NC(=O)C(C)OC(=O)CCc2c[nH]c3ccccc23)cc1 (stereo not drawn)	0	0	0	0	0
CCc1ccccc1N=Cc1c(C)c(C#N)c2[nH]c3ccccc3n2c1=O	0	0	0	165	0
O=C1NC[C@H](c2ccccc2)OC(=O)[C@H](Cc2ccc(F)cc2)CC/C=C/C[C@@H]1CC(=O)N(CCO)Cc1ccccc1	0	0	0	0	+
CCOC(=O)c1c(C=O)c(C)n(Cc2ccc(C)cc2)c1C	0	0	0	0	0
COc1ccc2nc(C)cc(NCc3ccc(F)cc3)c2c1	69	0	0	73	+
COc1ccc(CC(=O)OCC(=O)c2c[nH]c3ccccc23)cc1	0	0	0	0	0
N=c1c(S(=O)(=O)c2ccccc2)cc2c(=O)n3ccccc3nc2n1C1CCCC1	0	0	0	0	+
Cc1cccc(-c2cc3nc(-c4ccccc4)cc(=O)n3[nH]2)c1	0	0	0	0	0
O=C(Nc1cccc(F)c1)c1ccc(-c2cccnc2)c2ccoc12	-	-	-	-	0
CCOC(=O)c1cc(C#N)c(N2CCN(c3ccccn3)CC2)nc1-c1ccccc1	0	0	54	0	0
SMILES	cardiac RTF act	RTF Ca sens inh	CRFBP-R2 block	CRFBP-R2 agonist	Myeloid diff 2
COc1ccc(-c2sc3cc(OC)ccc3c2-c2ccc(OCCN3CCCCC3)cc2)cc1	-	-	-	-	+
CC1(C)CC(=O)C(Sc2ccccc2C(=O)O)=C(O)C1	0	0	0	0	0
COc1ccc(O)c(/C=c2/sc3nc4cc(C)c(C)cc4n3c2=O)c1	0	0	0	0	0
Cc1ccc(OCc2ccc([N+](=O)[O-])cc2)c([N+](=O)[O-])n1	0	0	0	0	0
COC(=O)[C@]1(C)N[C@H](CN(C)C(C)=O)[C@@H]2C(=O)N(Cc3ccccc3)C(=O)[C@@H]21	0	0	0	0	0
N#Cc1cccnc1N1CCN(C(C(=O)NC2CCCC2)c2ccc(F)cc2)CC1 (stereo not drawn)	-	-	-	-	0
CCN(c1ccccc1)S(=O)(=O)c1ccc(C(=O)NCC(=O)Nc2ccc(F)c(F)c2F)cc1	0	0	0	0	0
O=C(C(c1ccccc1)c1ccccc1)N1CCN(CCN2C(=O)c3cccc4cccc(c34)C2=O)CC1	0	0	52	0	0
CCn1c(C(=O)N2CCCC(C(=O)NCCCc3ccccc3)C2)cc2sccc21 (stereo not drawn)	0	0	0	0	0
O=C1C(=Cc2cccc(O)c2O)SC(=S)N1CCCN1CCOCC1	-	-	0	0	+
CC(=O)NC(Cc1ccc(C(C)C)cc1)C(=O)NC1CCN(C(=O)c2cccc(C)c2)CC1 (stereo not drawn)	0	0	53.4	0	0
Cc1ccc(C(=O)N/C(=C/c2ccc(-c3ccc([N+](=O)[O-])cc3)o2)C(=O)NCCCN(C)C)cc1	0	0	0	52	+
N#CC1=C(N)Oc2cc(O)c(Cl)cc2C1c1cccnc1 (stereo not drawn)	0	0	0	0	0
COc1ccc(CN(CCC(c2ccccc2)c2ccc(OC(C)C)cc2)C(=O)CCl)cc1OC (stereo not drawn)	0	0	53.3	0	0
O=c1c2cc(Cl)ccc2nc(-c2ccc([N+](=O)[O-])cc2)n1O	0	0	0	0	0
COc1ccc2c(c1)C(=O)N1[C@H]3c4cc(Cl)ccc4OC[C@@H]3[C@H](c3ccccc3)[C@]1(C)C(=O)N2	0	0	0	0	+
COc1ccc(C2C=C(c3ccccc3)Nc3nnnn32)cc1 (stereo not drawn)	0	0	0	0	0
COC(=O)c1c(C)[nH]c(C(=O)OCc2csc(CC(=O)Nc3ccccc3C)n2)c1C	0	0	0	0	0
Cc1c(-c2cccc(NC(=O)c3cccs3)c2)nc2ncccn12	0	0	0	0	0
CNC(=O)/C(C#N)=C/c1c(N2CCCCCC2)nc2ccccn2c1=O	0	0	0	0	+
CCOc1ccc(-c2cc(C(=O)Nc3cccc(C(F)(F)F)c3)[nH]n2)c(C)c1	-	-	-	-	0
COCCNC(=O)NC(=O)CSc1nc(C)c(C)c(C)n1	0	0	0	0	+
Cc1ccc(C(C)C)c(OCCCN(C)Cc2ccccc2)c1	0	0	0	0	0
Cc1ccc(NC(=O)CSc2nnnn2C2CC2)cc1S(=O)(=O)N1CCOCC1	0	0	0	0	0
Cc1nn(Cc2cccc(C(=O)NN)c2)c(C)c1Cl	0	0	0	0	+
SMILES	cardiac RTF act	RTF Ca sens inh	CRFBP-R2 block	CRFBP-R2 agonist	Myeloid diff 2
O=C(NCc1ccccc1Cl)C1CCCN(c2ncnc3c2nc2n3CCCCC2)C1 (stereo not drawn)	0	0	0	0	+
Cc1ccc(C(=O)OCC(=O)N2CCC(C)CC2)cc1S(=O)(=O)N1CCOCC1	-	-	0	0	0
CCN(CC)C(=O)CSc1nc(-c2ccco2)cc(C(F)(F)F)c1C#N	0	0	0	0	0
COc1ccc(C(=O)Nc2nccs2)cc1[N+](=O)[O-]	0	0	0	0	0
O=c1c2ccc(Cl)cc2nc(-c2cccc(C(F)(F)F)c2)n1O	0	0	0	69	0
O=C(C1CCC(=O)N(C2CCCC2)C1)N1CCN(Cc2cccc(F)c2)CC1 (stereo not drawn)	0	0	0	0	+
CC1CCCCN1C(=O)COC(=O)C1CCN(S(=O)(=O)c2ccc3c(c2)OCCO3)CC1 (stereo not drawn)	0	0	0	0	0
